Assay results published in ChEMBL document CHEMBL3988442, “University of Dundee, Small-Polar-MMV Screening Library” (2021).
The whole screen tested about 48,000 compounds, of which about 13,000 (27%) showed an effect of 50% or more. The list shows a part of the results.

System: Wolbachia pipientis
Experiment: Anti-Wolbachia Cell-Based Screen
Assay type: functional
Set-up: scale not given: in the data most compounds retested in dose-response had high values
Conditions: 5 µM

Compound | Percent Effect
CCc1nc(CC(=O)N2CCn3c(nnc3C(F)(F)F)C2)cs1 | -0.3988%
Cc1ccccc1C1CCCN1Cc1ccc(S(=O)(=O)N(C)C)o1 (centres undefined) | 160.2%
Cc1ncoc1C(=O)N1CCCC(C(=O)c2cccc(OC(C)C)c2)C1 (centres undefined) | -0.1018%
Cc1nc(CN(C)c2nccc(C(F)(F)F)n2)cs1 | -8.606%
Cn1ccc(CN2CCC(Cc3ccccc3)CC2)cc1=O | 141.3%
CCCc1cc(N2CCC(NCC3(O)CCN(C)CC3)CC2)nc(C)n1 | -6.496%
COCCNC(=O)CCNC(=O)c1ccc(N2CCC(C)=N2)cc1 | -2.111%
Cc1ccc(NCc2cn3c(n2)CN(Cc2ccc(C)o2)CC3)nn1.O=C(O)C(F)(F)F.O=C(O)C(F)(F)F | -14.5%
N#Cc1ccnc(N2CCC(c3nccn3Cc3cscn3)CC2)c1 | 9.295%
O=C(NCC1CC1)N1CCN(Cc2ccc3c(c2)OCCO3)CC1 | 1.258%
Cc1ccc(-n2nnc(C(=O)NC(C)C)c2C2CC2)cc1 | 124.2%
CC1N(c2cnn(C)c2)C(=O)COC12CCN(c1ccccn1)CC2.O=C(O)C(F)(F)F (centres undefined) | 138.6%
CC(=O)c1ccc(Cl)c(Cl)c1OCC(=O)NCC(F)(F)F | -11.44%
Cc1ccc(N2CCCN(C(=O)C3CCCO3)CC2)nn1 (centres undefined) | 135.1%
Cc1cnn(CC2CCN(CC(O)COc3ccccc3)CC2)c1 (centres undefined) | 7.728%
CS(=O)(=O)N1CCc2[nH]nc(Cc3cccs3)c2C1 | 98.95%
CCc1nc(C2CCCN2CCc2ccccn2)no1 (centres undefined) | 17.85%
CN(Cc1cc2n(n1)CCNC2)Cc1noc(C2CCC2)n1 | -1.079%
CCSCCNC(=O)C(c1cccc(F)c1)N(C)C (centres undefined) | -18.47%
CCCc1n[nH]c(=O)n1Cc1ccccc1F | -4.193%
COC(=O)c1ccc(N2CCN(CCC(=O)NC(N)=O)C(C)C2)cc1 (centres undefined) | 4.115%
COc1cccc(COCC(=O)N2CCCC(n3ccnc3C)C2)c1 (centres undefined) | -4.06%
CCOC(=O)N1CCC(Oc2ccc(C(F)(F)F)cn2)CC1 | 91.75%
O=C(c1ncoc1-c1ccco1)N1CCCN(c2nccs2)CC1 | -20.95%
COc1ccnc(N2CCc3ccc(OC(F)F)cc3C2)n1 | 18.95%

Compound | Percent Effect
Cc1cnn(CC2CCCCN2CCn2cncn2)c1 (centres undefined) | -5.934%
CCc1noc(CNc2c(F)cccc2-n2cccn2)n1 | -15.19%
CN(CCOc1cccc(CNC(=O)C2CC2)c1)C1CCOCC1 | -18.9%
COc1ccc2c(c1)CC(NCc1cccc(CO)c1)CC2 (centres undefined) | -7.175%
COCc1cnc2n1CCN(C1CCCC1)C2C.O=C(O)C(F)(F)F (centres undefined) | 11.21%
FC(F)(F)COCCN1CCCC(c2noc(C3CC3)n2)C1 (centres undefined) | 7.435%
Cc1nn(CC(=O)N2CCN(c3ncccn3)CC2)c(C)c1Cl | 17.26%
Cc1cc(C)c(C)c(OCCCNC(=O)NC(C)c2nncn2C)c1 (centres undefined) | 4.914%
Cc1nc2ccccc2c(=O)n1CCC(=O)N1CCSCC1 | -8.454%
COc1cc(NC(=O)c2cccc(N(C)C)c2)cc(OC)c1 | 6.421%
CCc1nc(C)c(C(=O)NCCN2CCCC2)s1 | 119.2%
CC(CC(=O)O)CC(=O)Nc1sc2c(c1C(N)=O)CCc1ccccc1-2 (centres undefined) | 127.8%
Cc1nc(CCN)cc(N2CCCN(C(=O)c3ccco3)CC2)n1 | -5.504%
CC(=O)C(Cc1ccccc1)NC(=O)CSc1nncn1C (centres undefined) | 8.647%
COC(=O)CCNC(=O)c1ccc(NC(=O)N(C)CC(C)C)cc1 | 21.34%
CCN(C)C(=O)c1ccc(N2CCC(Oc3cccc(F)c3)CC2)nc1 | -6.141%
CC(=O)c1ccc(C(=O)N2C[C@@H](CN3CCCC3)[C@@H](CO)C2)cc1 | -35.7%
Cc1cc(C)c(CNC(=O)NCc2nnc3n2CCC3)c(=O)[nH]1 | 8.689%
CNC(=O)c1ccc(OC)c(NCc2noc(-c3cccs3)n2)c1 | -3.924%
O=C(COCc1ccccc1Cl)N1CCCC(n2ccnc2)C1 (centres undefined) | 103.7%
CC(C)c1nnc2n1CCN(Cc1csc(-c3cnn(C)c3)n1)C2 | -7.082%
CN(C)C(=O)C1CCCN1CCCNC(=O)c1ccccc1F (centres undefined) | 12.21%
COCC(=O)NC[C@@]1(COc2cccnc2)C[C@@H](O)[C@@H](O)C1.Cl | -0.8237%
CC(Cn1cccn1)NC(=O)NCc1ccc(S(C)(=O)=O)cc1 (centres undefined) | 102.2%
O=c1cc(N2CCCCC2)cnn1CC(O)C(F)(F)F (centres undefined) | 110.9%

Compound | Percent Effect
COc1ccc(OC)c(C(=O)N2CCC(Nc3cccnc3)CC2)c1 | 94.46%
CS(=O)(=O)c1ccc(C(=O)N2CCCC(n3ccnc3)C2)cc1 (centres undefined) | 96.86%
Cc1ncsc1C(=O)N1CCN(Cc2cscn2)CC1 | 129.9%
CCOc1c(Cl)cccc1NCc1cc(C)on1 | 3.225%
COCCn1cc2c(n1)C(CNCc1nccs1)OCC2.O=C(O)C(F)(F)F.O=C(O)C(F)(F)F (centres undefined) | 108.5%
CC(C)c1nc(CN(C)C(=O)CNS(=O)(=O)c2cccs2)cs1 | -16.12%
COCCCNC(=O)Nc1cc(-c2ccccc2C)nn1CCO | -5.534%
O=C(NCCO)c1coc(CN2CCN(c3ccccc3F)CC2)n1 | 7.764%
O=C(CCn1cc(Cl)cn1)Nc1nncs1 | -12.52%
Cc1nc[nH]c1-c1nc2cc(S(=O)(=O)N3CCCC3)ccc2n1C | -21.22%
COc1c(C2CCCN2C(=O)c2cnn(C)c2C2CC2)c(C)nn1C (centres undefined) | -4.592%
CN1CCCC1c1ccnc(-c2ccccn2)n1 (centres undefined) | 114%
CC(NC(=O)Nc1ccccc1CN1CCOCC1)c1nccs1 (centres undefined) | 15.83%
COCCN1C(=O)CO[C@@H]2CN(S(=O)(=O)c3ccccc3)C[C@H]21 | 3.273%
Clc1ccc(CN2CCOC[C@H](Oc3cccnc3)C2)cc1 | -8.51%
Cc1cc(F)ccc1S(=O)(=O)N1CCN(C)Cc2ccccc21 | -7.823%
O=C1NCC(C(=O)Nc2ncc(Cc3ccccc3)s2)N1 (centres undefined) | 107.9%
O=c1c2c(ncn1CCO)nc1n2CCC1 | 3.555%
Cc1ccc(C(=O)N2CCOC(c3nc(-c4ncccn4)no3)C2)cc1 (centres undefined) | 94.58%
Cc1ccc(NC(=O)c2nc3c(s2)CCCN3C(C)C)cn1 | 4.841%
Cc1ccccc1C(N)c1ccncc1.Cl (centres undefined) | 102.8%
CC(C)c1nc2n(n1)CC(Nc1ncnc3c1CCC3)CC2 (centres undefined) | -10.8%
Cc1[nH]ncc1CCCNC(=O)N1CCC(CC(N)=O)CC1 | -1.64%
CCn1cc2c(n1)C(COC)CN(Cc1ccoc1)C2 (centres undefined) | -1.069%
